Measurements reported in PubChem BioAssay AID1159580 (chemical genetic matrix, 2015).
The campaign covered roughly 5,500 compounds. About 2,000 (36%) were called active. Another 18% or so got no clear call; they are omitted. Cut-off read from the data, not from the text of the source: active = normalized growth mostly below about 0.91 (no sharp cut-off); inconclusive = no clear call, values can overlap the other calls; inactive = mostly above about 0.92. The list shows a part of the results.

Assay: chemical genetic growth profiling, strain panel (AID 1159580);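 note: tested at 20 µM; growth read once vehicle control cultures reached saturation at 30 °C; 1 = growth at the plate median or of vehicle wells; lower values mean less growth of the strain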
Conditions: S. cerevisiae deletion strains, growth OD
[1] = locus YDL101C, strain DUN1, active compounds read low
[2] = locus YHR030C, strain SLT2, active compounds read low

Measured: normalized growth

N/C(CSc1ccc(Cl)cc1)=N/OC(=O)c1ccc(C(F)(F)F)cc1
inactive: locus YDL214C, strain PRR2, active compounds read low 0.798 | locus YDR052C, strain DBF4, active compounds read low 0.912 | locus YDR477W, strain SNF1, active compounds read low 0.798 | locus YER123W, strain YCK3, active compounds read low 0.774 | locus YER133W, strain GLC7, active compounds read low 0.853 | locus YFR003C, strain YPI1, active compounds read low 0.908 | locus YGR040W, strain KSS1, active compounds read low 0.816 | locus YGR052W, strain FMP48, active compounds read low 0.838 | locus YGR092W, strain DBF2, active compounds read low 0.805 | locus YHR079C, strain IRE1, active compounds read low 0.739 | locus YHR082C, strain KSP1, active compounds read low 0.788 | locus YHR205W, strain SCH9, active compounds read low 0.604 | locus YJL095W, strain BCK1, active compounds read low 0.7 | locus YJL128C, strain PBS2, active compounds read low 0.889 | locus YJL157C, strain FAR1, active compounds read low 0.826 | locus YJR066W, strain TOR1 (second series), active compounds read low 0.687 | locus YJR066W, strain TOR1, active compounds read low 0.651 | locus YKL048C, strain ELM1, active compounds read low 0.953 | locus YKL067W, strain YNK1, active compounds read low 0.826 | locus YKL101W, strain HSL1, active compounds read low 0.863 | locus YKL203C, strain TOR2, active compounds read low 0.859 | locus YLR133W, strain CKI1, active compounds read low 0.822 | locus YLR403W, strain SFP1, active compounds read low 0.761 | locus YML070W, strain DAK1, active compounds read low 0.852 | locus YMR205C, strain PFK2 (second series), active compounds read low 0.836 | locus YNL020C, strain ARK1, active compounds read low 0.836 | locus YNL161W, strain CBK1, active compounds read low 0.9 | locus YNL183C, strain NPR1, active compounds read low 0.82 | locus YNL307C, strain MCK1 (second series), active compounds read low 0.786 | locus YOL136C, strain PFK27, active compounds read low 0.852 | locus YOR061W, strain CKA2, active compounds read low 0.803 | locus YOR119C, strain RIO1, active compounds read low 0.845 | locus YOR231W, strain MKK1, active compounds read low 0.791 | locus YPL031C, strain PHO85, active compounds read low 0.807 | locus YPL153C, strain RAD53, active compounds read low 0.811 | locus YPL204W, strain HRR25, active compounds read low 0.786
active: locus YAR019C, strain CDC15, active compounds read low 0.853 | locus YBL105C, strain PKC1, active compounds read low 0.895 | locus YBR135W, strain CKS1, active compounds read low 0.89 | locus YBR136W, strain MEC1, active compounds read low 0.889 | locus YBR160W, strain CDC28, active compounds read low 0.874 | locus YDL017W, strain CDC7, active compounds read low 0.893 | locus YDL028C, strain MPS1, active compounds read low 0.847 | [1] 0.867 | locus YDL108W, strain KIN28, active compounds read low 0.881 | locus YDL132W, strain cdc53, active compounds read low 0.886 | locus YDR054C, strain cdc34, active compounds read low 0.87 | locus YDR226W, strain ADK1, active compounds read low 0.867 | locus YFL009W, strain cdc4, active compounds read low 0.841 | locus YFL029C, strain CAK1, active compounds read low 0.853 | locus YFR019W, strain FAB1, active compounds read low 0.766 | locus YFR028C, strain CDC14, active compounds read low 0.86 | [2] 0.422 | locus YIL147C, strain SLN1, active compounds read low 0.876 | locus YJR016C, strain ILV3, active compounds read low 0.889 | locus YKL193C, strain SDS22, active compounds read low 0.885 | locus YLR113W, strain HOG1, active compounds read low 0.619 | locus YMR001C, strain CDC5, active compounds read low 0.866 | locus YMR277W, strain FCP1, active compounds read low 0.855 | locus YNL006W, strain LST8, active compounds read low 0.892 | locus YNL207W, strain RIO2, active compounds read low 0.874 | locus YNL222W, strain SSU72, active compounds read low 0.872 | locus YOL078W, strain AVO1, active compounds read low 0.877 | locus YOR329C, strain SCD5, active compounds read low 0.9 | locus YPL209C, strain IPL1, active compounds read low 0.892 | locus YPL256C, strain CLN2, active compounds read low 0.647 | locus YPR025C, strain CCL1, active compounds read low 0.886 | locus YPR106W, strain ISR1, active compounds read low 0.875 | locus YPR111W, strain DBF20, active compounds read low 0.855 | strain NNK1, active compounds read low 0.862 | strain TSCII, active compounds read low 0.85

CC(C)(C)C(=O)N1CCN(c2ncccc2C(F)(F)F)CC1
inactive: locus YAL013W, strain DEP1, active compounds read low 0.988 | locus YBR229C, strain ROT2, active compounds read low 0.983 | locus YCL061C, strain MRC1, active compounds read low 0.998 | [1] 0.977 | locus YDL134C, strain PPH21, active compounds read low 0.967 | locus YDR150W, strain NUM1, active compounds read low 0.983 | locus YEL061C, strain CIN8, active compounds read low 0.96 | locus YGR078C, strain PAC10, active compounds read low 0.979 | [2] 0.853 | locus YHR087W, strain rtc3, active compounds read low 0.973 | locus YJR043C, strain POL32, active compounds read low 0.997 | locus YJR075W, strain HOC1, active compounds read low 0.983 | locus YLR039C, strain RIC1, active compounds read low 0.914 | locus YLR058C, strain SHM2 (second series), active compounds read low 0.989 | locus YLR085C, strain ARP6, active compounds read low 0.941 | locus YLR262C, strain YPT6, active compounds read low 0.865 | locus YML094W, strain GIM5, active compounds read low 0.939 | locus YMR219W, strain ESC1, active compounds read low 0.99 | locus YMR263W, strain SAP30, active compounds read low 1.02 | locus YNL153C, strain GIM3, active compounds read low 0.992 | locus YNL298W, strain CLA4 (second series), active compounds read low 0.966 | locus YNL322C, strain KRE1, active compounds read low 0.974 | locus YNR030W, strain Alg12, active compounds read low 0.963 | locus YOL006C, strain TOP1, active compounds read low 0.871 | locus YPL055C, strain LGE1, active compounds read low 0.959 | locus YPL241C, strain CIN2, active compounds read low 0.999 | locus YPR135W, strain CTF4, active compounds read low 0.787
